# Active and inactive are the calls of the source. The calls were made as follows: active = hit-call score of the fitted dose curve at least 0.9, where 1 is the maximum; inactive = score below 0.9.
# Read-out: Signal transducer and activator of transcription 3 (Homo sapiens) (UniProt P40763)
# Assay: LTEA_HepaRG_STAT3: Life Technologies and Expression Analysis (LTEA) Assay for Signal transducer and activator of transcription (STAT3) using HepaRG (AID 2283529)
# Details: mRNA level, 48 h; actives raise or lower the signal
# Experimental: LTEA_HepaRG is a cell based, multiplexed-readout assay that uses HepaRG, a human liver cell line, with measurements taken at 48 hours after chemical dosing on a 96-well plate.LTEA_HepaRG_STAT3 is one of 102 assay component(s) measured in the LTEA HepaRG cell culture assay. It is a marker of Cell proliferation, survival, death.Data from the assay component LTEA_HepaRG_STAT3 was analyzed into 1 endpoint. This assay endpoint, LTEA_HepaRG_STAT3, was analyzed with bidirectional fitting relative to DMSO as the negative control and baseline of activity. Using a type of inducible reporter, measures of mRNA induction for gain or loss-of-signal activity can be used to understand regulation of transcription factor activity. To generalize the intended target to other relatable targets, this assay endpoint is annotated to the dna binding intended target family, where the subfamily is stat protein.
# A total of 1060 chemcials from the ToxCast library were tested in eight-point concentration-response experiments. Cell culture and cytotoxicity assays were conducted at Thermo Fisher Scientific's Custom Services facility (Madison, WI). A single lot of human HepaRG cells (Thermo Fisher Scientific, Frederick, MD) was used for the cell culture experiments. 96-well format collagen type I coated plates of human HepaRG cells were prepared using established methods. Briefly, cryopreserved HepaRG cells were thawed, plated at a density of approximately 100,000 cells/well in HepaRG Thaw, Plate, and General Purpose media (HPRG770, Thermo Fisher Scientific), and incubated for 48 hours. 0.5% DMSO was selected as vehicle control to balance the requisite need of DMSO in HepaRG cultures to maintain differentiation (for example, baseline metabolism, proportions of hepatocytes vs. cholangiocytes), while enabling further hepatic receptor pathway activation (for example, PXR and CAR) in response to chemical exposure. 48 hours after plating, the culture medium was replaced with HepaRG Serum-Free Incudtion Media. Cells were exposed to each test chemical in duplicate and maintained in CO2 incubators for another 48 hours. Chemical plates were thawed to room temperature and 200x concentrations of treatment groups were prepared. 8-point conentration-reponse curves were made with the highest exposure at 100 uM, followed by half-log dilutions, all in 0.5% DMSO. Each test plate contained variouse controls, induction positive controls (1mM phenobarbital), cytotoxicity positive controls ([…] aflatoxin B1), vehicle controls (0.5% DMSO), and total lysis controls (0.5% DMSO). Cell morphology images were taken using an Essen IncuCyte FLR automated microscope, with six 96-well plates imaged in about 24 minutes. Images were captured and exported and JPEG files. Spent culture media was transfered to black-well plates for the LDH assay, and remaining media was sorted at -80 C for later use. Cells were treated with RLT buffer and frozen until shipped for gene expression analysis. Total RNA was isolated from the cell suspension in 75 uL of Buffer RLT (Qiagen, Germantown, MD 20874) by Quintiles/Expression Analysis (Durham, NC) using a custom isolation procedure. Total RNA from each plate well was transferred to a preamplification plate. Fluidigm's 96.96 Dynamic ArrayTM (Fluidigm, Amsterdam, the Netherlands) technology was used for gene expression analyses by quantitative reverse transcription polymerase chain reaction (qRT-PCR, performed by Quintiles/Expression Analysis, Durham, NC)89. Standard TaqManTM Assays (Applied Biosystems/ThermoFisher Scientific, Foster City, CA) were used to assess the expression of 93 genes selected based on their selectivity and sensitivity to important hepatic receptors known to be modulated by environmental chemicals; importance in human hepatocyte functionality; and hepatotoxicity. […]
# Signal transducer and activator of transcription 3 (Homo sapiens), sequence (P40763 whole entry, looked up): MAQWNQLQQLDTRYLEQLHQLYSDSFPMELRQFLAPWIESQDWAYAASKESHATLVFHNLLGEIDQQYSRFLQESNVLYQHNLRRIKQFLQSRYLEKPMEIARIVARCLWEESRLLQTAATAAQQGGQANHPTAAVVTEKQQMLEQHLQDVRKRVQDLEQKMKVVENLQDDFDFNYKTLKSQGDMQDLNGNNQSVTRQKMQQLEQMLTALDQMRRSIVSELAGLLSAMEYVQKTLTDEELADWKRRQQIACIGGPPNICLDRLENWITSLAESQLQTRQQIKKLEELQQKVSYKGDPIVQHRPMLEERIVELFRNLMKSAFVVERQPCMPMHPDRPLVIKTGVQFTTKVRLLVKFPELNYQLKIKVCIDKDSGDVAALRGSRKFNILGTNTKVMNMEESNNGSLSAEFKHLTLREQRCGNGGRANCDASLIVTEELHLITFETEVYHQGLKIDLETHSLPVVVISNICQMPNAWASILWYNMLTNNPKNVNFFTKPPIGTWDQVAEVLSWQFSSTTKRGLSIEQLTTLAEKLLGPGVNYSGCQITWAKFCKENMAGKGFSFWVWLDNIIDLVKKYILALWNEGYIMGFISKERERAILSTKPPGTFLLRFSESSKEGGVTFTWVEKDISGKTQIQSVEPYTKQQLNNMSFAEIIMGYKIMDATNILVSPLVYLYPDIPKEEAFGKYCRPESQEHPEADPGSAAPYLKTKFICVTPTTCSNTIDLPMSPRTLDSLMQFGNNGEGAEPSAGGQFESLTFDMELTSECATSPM
SMILES,outcome,AC50
Cc1cnc(C2=NC(C)(C(C)C)C(=O)N2)c(C(=O)O)c1 (stereo not given),inactive,
CC(C)Nc1nc(Cl)nc(NC(C)C)n1,inactive,
COC(=O)c1c(C(F)F)nc(C(F)(F)F)c(C2=NCCS2)c1CC(C)C,inactive,
COC(=O)NS(=O)(=O)c1ccc(N)cc1,inactive,
CNC(=O)Oc1cccc2ccccc12,inactive,
Clc1nc(Cl)nc(Nc2ccccc2Cl)n1,inactive,
CC(C)N1C(=O)N(c2ccccc2)CSC1=NC(C)(C)C,inactive,
CC(C)C1(C)N=C(c2ncccc2C(=O)O)NC1=O (stereo not given),inactive,
C=CCOC(=O)C(C)(C)OC(=O)c1cc(-n2c(=O)cc(C(F)(F)F)n(C)c2=O)ccc1Cl,inactive,
Nc1cnn(-c2ccccc2)c(=O)c1Cl,inactive,
CCOP(=S)(OCC)Oc1nc(Cl)n(C(C)C)n1,inactive,
CC1(C)C(C=C(Cl)Cl)C1C(=O)OC(C#N)c1cccc(Oc2ccccc2)c1 (stereo not given),inactive,
Cn1c(-c2ccccc2)cc(-c2ccccc2)[n+]1C,,22.5 µM (active)
CCCC(=NOCC)C1=C(O)CC(CC(C)SCC)CC1=O (stereo not given),inactive,
COP(=O)(OC)O/C(C)=C/C(=O)N(C)C,inactive,
CC(C)(C)C(=O)C(Oc1ccc(Cl)cc1)n1cncn1 (stereo not given),inactive,
CCOc1nc(F)cc2nc(S(=O)(=O)Nc3c(Cl)cccc3Cl)nn12,inactive,
CS(=O)(=O)c1cc(C(F)(F)F)ccc1C(=O)c1cnoc1C1CC1,inactive,
CCCCOCN(C(=O)CCl)c1c(CC)cccc1CC,inactive,
Clc1cccc(C(Cl)(Cl)Cl)n1,inactive,

SMILES,outcome,AC50
O=P(O)(O)CCCl,inactive,
CC1(C)C(C(=O)OC(C#N)c2cccc(Oc3ccccc3)c2)C1(C)C (stereo not given),inactive,
O=C1C2CC=CCC2C(=O)N1SC(Cl)(Cl)Cl (stereo not given),inactive,
COP(=S)(OC)SCn1nnc2ccccc2c1=O,inactive,
CC(C)NC(=O)N1CC(=O)N(c2cc(Cl)cc(Cl)c2)C1=O,,5.78 µM (active)
CCC(C)n1c(=O)[nH]c(C)c(Br)c1=O (stereo not given),,31.8 µM (active)
CCCN(CC)CC1COC2(CCC(C(C)(C)C)CC2)O1 (stereo not given),inactive,
N#Cc1c[nH]cc1-c1cccc2c1OC(F)(F)O2,inactive,
COc1cc(Cl)c(OC)cc1Cl,inactive,
CC1(C)CCC(=Cc2ccc(Cl)cc2)C1(O)Cn1cncn1 (stereo not given),inactive,
CO/N=C(/C1=NOCCO1)c1ccccc1Oc1ncnc(Oc2ccccc2Cl)c1F,,6.5 µM (active)
N#CN=C1SCCN1Cc1ccc(Cl)nc1,inactive,
Cc1ccc(N=CN(C)C=Nc2ccc(C)cc2C)c(C)c1,inactive,
CS(=O)(=O)c1ccc(C(=O)C2C(=O)CCCC2=O)c([N+](=O)[O-])c1,inactive,
COCc1cnc(C2=NC(C)(C(C)C)C(=O)N2)c(C(=O)O)c1 (stereo not given),inactive,
O=c1n(Cl)c(=O)n(Cl)c(=O)n1Cl,inactive,
CSC(=O)c1c(C(F)F)nc(C(F)(F)F)c(C(=O)SC)c1CC(C)C,,49.8 µM (active)
OC(c1ccc(Cl)cc1)(c1ccc(Cl)cc1)C(Cl)(Cl)Cl,inactive,
COCC(C)N(C(=O)CCl)c1c(C)csc1C (stereo not given),inactive,
CN=C=S,inactive,

# — PubChem BioAssay (EPA / NIEHS)
